VP16 counter: VP16 counterscreen qHTS for inhibitors of ROR gamma transcriptional activity; Drosophila S2 Gal4-VP16 UAS-luciferase, luminescence, 20 h; Potency, µM (doses to about 53.6 µM), inactives show at the highest dose activity, negative = inhibition, usual class: inhibitors; 310,000 tested, 3.5% active; AID 2546, 2010;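 note: Gal4-VP16 expression switched on by copper sulfate through the metallothionein promoter; nearly all actives have a fitted effect of over 50% in size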
RORg inh: qHTS for inhibitors of ROR gamma transcriptional activity; Drosophila S2 Gal4-RORgamma UAS-luciferase reporter, 20 h; 310,000 tested, 5.4% active; Potency, µM (doses to about 53.6 µM), for the others: at the top dose activity change, negative = inhibition, most hits filed as inhibitors; AID 2551, 2010; Nuclear receptor ROR-gamma (Mus musculus), P51450; note: nearly all actives have a fitted effect of over 60% in size
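Using a luciferase readout, inhibitors were identified by reduced reporter activity in Drosophila cells coexpressing a copper-inducible Gal4–ROR gamma fusion and UAS-driven Photinus luciferase, incubated 20 hr after 700 uM copper sulfate.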
TDP1 block: qHTS Assay for Inhibitors of Tyrosyl-DNA Phosphodiesterase (TDP1). recombinant TDP1, AlphaScreen DNA substrate cleavage. Potency, µM (series often up to 130 µM), for the others: top-dose activity change, negative = inhibition, usual class: inhibitors. 350,000 tested, 0.28% active; note: nearly all actives have a fitted effect of over 40% in size
Target sequence (Q9NUW8 whole entry, looked up): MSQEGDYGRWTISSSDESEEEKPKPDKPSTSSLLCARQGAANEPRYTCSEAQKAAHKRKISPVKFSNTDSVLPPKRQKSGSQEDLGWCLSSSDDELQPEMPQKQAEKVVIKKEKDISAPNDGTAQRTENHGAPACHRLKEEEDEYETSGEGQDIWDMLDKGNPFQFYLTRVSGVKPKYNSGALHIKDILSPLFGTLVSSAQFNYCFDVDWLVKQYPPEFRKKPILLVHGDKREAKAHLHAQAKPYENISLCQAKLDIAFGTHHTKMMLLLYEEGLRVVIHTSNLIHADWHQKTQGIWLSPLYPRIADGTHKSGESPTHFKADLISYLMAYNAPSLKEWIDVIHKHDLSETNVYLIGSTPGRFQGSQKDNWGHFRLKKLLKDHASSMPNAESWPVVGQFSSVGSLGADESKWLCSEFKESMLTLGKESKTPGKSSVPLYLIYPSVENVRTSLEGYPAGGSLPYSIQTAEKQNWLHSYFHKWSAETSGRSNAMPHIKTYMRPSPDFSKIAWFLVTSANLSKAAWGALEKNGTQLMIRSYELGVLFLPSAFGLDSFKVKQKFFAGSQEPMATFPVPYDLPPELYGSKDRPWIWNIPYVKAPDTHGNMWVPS
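E. coli-derived human Tdp1, 1 nM final. Cpd preinc 15 min RT; substrate 15 nM final, 5 min RT; AS bead mix 10 ug/ml final, 10 min RT. Signal loss = tyrosine-FITC cleavage. No-enzyme wells = max signal.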
DT40 TDP1 no CPT: qHTS for Inhibitors of human tyrosyl-DNA phosphodiesterase 1 (TDP1): qHTS in cells in absence of CPT. AID 686978, 2013. 420,000 tested, 15% active. DT40 Tdp1-/- hTDP1 cells, no CPT, ATP luminescence, 48 h. Potency, µM (series often up to 46.2 µM), inactives show at the highest dose activity change, negative = growth inhibition, hits mostly inhibitors; note: nearly all actives have a fitted effect of over 55% in size
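Camptothecin absent (DMSO only). Human TDP1-complemented DT40 knockout cells, 400 cells/well, 37 °C for minimum 48 hr; ATP measured via CellTiter-Glo, 30 min dark incubation, luminescence.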
TDP1 cell CPT: qHTS for Inhibitors of human tyrosyl-DNA phosphodiesterase 1 (TDP1): qHTS in cells in presence of CPT; chicken DT40 Tdp1-/-;hTDP1 cells + 20 nM CPT, ATP luminescence, 48 h; Potency, µM (titrated, usually from 46.2 µM), for inactives: top-dose activity change, negative = growth inhibition, usual class: inhibitors; 420,000 tested, 12% active; AID 686979, 2013; note: nearly all actives have a fitted effect of over 55% in size
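Cell growth measured by CellTiter-Glo luminescence after a minimum 48 h, 37 C compound exposure with 20 nM CPT in Tdp1-knockout DT40 cells stably expressing hTDP1, seeded 400/well; qHTS titration format.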
An asterisk follows results filed as active; ? = inconclusive; . = no result shown; [ ] = remark or other dose. The list is not random: actives were taken first. Their share in the collection is about 19%. Calls come from the whole dose curve; as a rule, active = well fitted curve in the direction sought with a large enough effect; inconclusive = small, poorly fitted or top-dose-only effect, or another doubt; inactive = no such curve, though single readings can be large; an effect the other way counts as inactive or inconclusive. % is set by controls: 0 for no effect and ±100 for the full control effect; potency is the fitted concentration of half-maximal effect.

SMILES | VP16 counter | RORg inh | TDP1 block | DT40 TDP1 no CPT | TDP1 cell CPT
Cc1ccc(CSc2nc(-c3ccc(C(C)(C)C)cc3)nc3cc(=O)[nH]n23)cc1 | . | . | 7.9% | ? | ?
Oc1cc(-c2nc3ccccc3s2)cc2c1OCCN(Cc1cccn1-c1ncccn1)C2 | . | . | . | 16.4µM* | -4.8%[9.04 µM]
O=C(C[n+]1ccccc1)N/N=C/c1cc(Br)cc(Br)c1O | -22.2% | -38.3% | . | 5.4% | 8.0%
OCCCn1c(C2CCCN2c2nc(-c3ccc(F)cc3)cs2)nc2cc(Cl)c(N3CCCCC3)cc21 (stereo not given) | . | . | . | 20.6µM* | ?
N#Cc1c(C(F)(F)F)cc(=O)n2c1[nH]c1ccccc12 | ? | ? | 1.5% | 14.6µM* | 13µM*
NNC(=O)c1ccc(COc2ccc([N+](=O)[O-])cc2)o1 | 2.5% | -12.0% | 4.1% | -21.4% | -12.1%
O=C(N/N=C/C(Cl)=C/c1ccccc1)c1ccccn1 | ? | ? | -2.5% | ? | ?
Cc1ccc(S(=O)(=O)Nc2ccc3c(c2)nc2n3CCN(Cc3ccccc3)C2)cc1 | -6.6% | 22.2% | 8.8% | ? | 16.4µM*
CC(C)Cc1ccc(C(C)C(=O)Nc2ccccc2O)cc1 (stereo not given) | ? | -24.6% | . | 8.2µM* | 8.2µM*
CCN(CC)S(=O)(=O)c1ccc2c(c1)N(CC(=O)N1CCN(c3ccc(OC)cc3)CC1)C(=O)CO2 | . | . | 1.9% | ? | 20.6µM*
Cc1cccc(-n2ncc3c(NC(C)C)ncnc32)c1 | ? | ? | -3.1% | ? | ?
N#Cc1ccccc1OCCN1C(=O)c2ccccc2C1=O | -1.1% | ? | 0.0% | ? | -0.2%
CC(C)N1CCc2c(sc(NC(=O)c3ccc(S(=O)(=O)N(C)C4CCCCC4)cc3)c2C(N)=O)C1 | . | . | 10.4% | 18.4µM* | ?
CCN(Cc1ccccc1)C(=O)c1[nH]c2ccc(OC)cc2c1C | -7.7% | -15.8% | . | ? | 10.1%
CC(C)CC(c1nnnn1Cc1cccs1)N1CCN(c2nc3ccccc3s2)CC1 (stereo not given) | 0.2% | 10µM* | -1.0%[56.1 µM] | ? | ?
CCCNC(=O)C(Cc1ccccc1)NC(=O)c1ccccn1 (stereo not given) | . | . | 0.5% | -20.3% | -19.9%
N#Cc1c(N)n[nH]c1-c1cc2c([nH]1)CCCC2 | -7.4% | ? | 4.9% | -28.5% | ?
CC(=O)Nc1sc2c(c1-c1nc3ccccc3s1)CN(C(C)C)CC2 | . | . | 1.2% | . | .
COc1ccc(-c2nc3scc(CCNS(=O)(=O)c4ccc(F)c(C(F)(F)F)c4)n3n2)cc1OC | . | . | 5.2% | 13µM* | 14.6µM*
Cc1ccc(C(=O)CSc2nnc3ccc4ccccc4n23)cc1 | . | . | -4.7% | 16.4µM* | ?
CC(=O)c1cccc(NS(=O)(=O)c2ccc(NC(=O)N3CCCCC3)cc2)c1 | 10µM* | 39.5% | 4.5% | 9.2µM* | 5.17µM*
CC(=O)c1c(C)oc2ccc(N(C(C)=O)S(=O)(=O)c3ccc(F)cc3C)cc12 | ? | 28.9% | 2.2% | 16.4µM* | 11.6µM*
O=C(NCCC1=CCCCC1)c1c(O)nc2sccn2c1=O | . | . | -7.6% | ? | ?
CCOC(=O)c1c(S(=O)(=O)N2CCCC2)c(C)n(C)c1C | -1.4% | -11.2% | 4.5% | -17.6% | ?
Cc1c(O)ccc2c(CN3CCOCC3)cc(=O)oc12 | 1.0% | -8.6% | 3.8% | 7.9% | -6.7%
SMILES | VP16 counter | RORg inh | TDP1 block | DT40 TDP1 no CPT | TDP1 cell CPT
COc1cc(/C=C/C(=O)c2ccc3c(c2)OCO3)cc(OC)c1OC | . | . | 1.0%[56.1 µM] | 11.6µM* | ?
CCO[C@@H]1OC(C(=O)N2CCN(C)CC2)=C[C@H](c2ccc(C(F)(F)F)cc2)[C@H]1CCCO | -13.8% | -9.2% | 2.6% | -10.4% | -22.5%
COc1ccc(NC(=O)C(c2ccnc3ccccc23)n2c(=O)c(-c3ccccc3)nc3ccccc32)cc1 (stereo not given) | . | . | . | 1.3% | 0.6%
COCCCN(C(=O)Cc1coc2cc(C)c(C)cc12)c1c(N)n(Cc2ccccc2)c(=O)[nH]c1=O | . | . | -2.6%[0.505 µM] | -2.1% | -13.3%
CNS(=O)(=O)c1ccc2ccccc2c1 | -6.4% | -0.3% | 1.4% | 5.0% | -4.7%
COc1cccc(CN(C)C(=O)c2ccc(S(=O)(=O)N3CCCC3)cc2)c1OC | 2.8% | 24.3% | 2.0% | ? | ?
COc1cc(OCC(=O)NC(C)C)cc2c1C(=O)O[C@@H](C)CCCC(=O)CCCCC2 | -9.5% | -3.0% | . | 20.6µM* | ?
CCOCCCNC(=O)CCc1nnc2ccc(N3CCCCC3)nn12 | -12.1% | -11.2% | . | -21.2% | 5.1%
CCOC(=O)c1cc2c(nc1NC(=S)Nc1ccccc1)CC(C)(C)OC2 | ? | 2.82µM* | 0.6% | -1.8% | -4.0%
Cc1cccc(NC(=O)CSc2nc(-c3ccccc3)cn2-c2ccccc2)c1C | . | . | 6.4% | 23.1µM* | ?
Cc1cccc(-n2ncc3c(Nc4c(C)cc(C)cc4C)ncnc32)c1 | . | . | -2.5% | 4.61µM* | 3.26µM*
Cc1cc(C(=O)N2CCCc3ccccc32)ccc1[N+](=O)[O-] | -6.2% | 7.7% | . | -24.3% | -5.2%
Cc1ccccc1-c1noc(-c2ccccc2F)n1 | -0.8% | 28.8% | -10.1% | -4.5% | -16.7%
CN(C)c1cccc(C(=O)NCc2ccc(Cl)cc2)c1 | -10.9% | 22.9% | 5.8% | 5.9% | -6.1%
O=C(CCN1C(=O)c2ccccc2C1=O)c1cnc[nH]1 | . | . | . | 3.1% | -10.5%
Cc1ccc(C(=O)N(CN2CCCC2=O)c2ccc(F)cc2)cc1C | 15.4% | 7.0% | 2.2% | 25.9µM* | ?
COc1ccc(-n2c(=O)/c(=C\c3cccs3)s/c2=C(/C#N)C(=O)N2CCN(C)CC2)cc1 | ? | ? | 6.9% | 23.1µM* | -25.6%
CCOc1ccccc1N1CCN(C(=O)CNC(=O)c2sc3ccccc3c2Cl)CC1 | -0.3% | 4.3% | -0.3% | 23.1µM* | ?
Cn1c(=O)n(C)c2cc([N+](=O)[O-])c(N3CCN(S(=O)(=O)c4ccc5ccccc5c4)CC3)cc21 | -8.8%[0.365 µM] | ? | 0.0% | ? | 16.4µM*
